Data as given in PubChem BioAssay AID651610 (Broad Institute, 2012).
Among all 360,000 compounds or so, about 3,900 (1.1%) were called active.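 Rule for the calls: active = mean replicate inhibition score of at least 50 and every replicate individually at or above 50; inconclusive = only one of the two criteria met; inactive = mean below 50 and not all replicates reaching 50.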 This excerpt belongs to a sample that is enriched for actives.

experiment: inhibitors of HIV-1 Env-driven cell-cell fusion, primary screen, HeLa-JRFL effector, CEM21 target cells, luciferase (AID 651610); settings: hits give high values; at 16.7 µM unless noted;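 note: 0% = plate neutral controls and 100% = maraviroc near 300 nM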

| Compound | inhibition |
| --- | --- |
| C[C@H](CO)N1C[C@H](C)[C@@H](CN(C)C(=O)Nc2ccc3c(c2)OCO3)Oc2ccc(NS(=O)(=O)c3ccc(Cl)cc3)cc2CC1=O | -30.5% (inactive) |
| CCN1C(=O)[C@@H]2[C@@H](c3ccc(-c4ccc(OC)cc4)c(OC)c3)N3CCC[C@@]3(C(=O)OC)[C@@H]2C1=O | -5% [at 12.3 µM] (inactive) |
| Cc1cccc(-n2c(SCC(N)=O)nc3c(c2=O)C2(CCCCC2)Cc2ccccc2-3)c1 | 87% [at 12.3 µM] (active) |
| Cc1noc(C)c1C(=O)NCC1COc2ccccc2O1 (stereo not given) | -5.41% [at 12.3 µM] (inactive) |
| C[C@@H]1CCCCO[C@@H](CN(C)S(=O)(=O)c2cn(C)cn2)[C@@H](C)CN([C@H](C)CO)C(=O)c2cc(NC(=O)c3ccncc3)ccc2O1 | 26.2% (inactive) |
| Cc1ccc(OCC(=O)N2CCN(C(=O)c3cccnc3)CC2)cc1 | -3.51% [at 12.3 µM] (inactive) |
| C[C@@H]1CN([C@@H](C)CO)S(=O)(=O)c2ccc(C#Cc3ccc(F)cc3)cc2O[C@H]1CN(C)C(=O)NC1CCCC1 | -2.36% (inactive) |
| Cc1noc(C)c1S(=O)(=O)Nc1ccc2c(c1)C(=O)N([C@H](C)CO)C[C@@H](C)[C@@H](CN(C)C(=O)C1CCCCC1)OCCCC[C@@H](C)O2 | 2.09% (inactive) |
| CCOC(=O)c1[nH]c2ccccc2c1N=C(C)N(CC)CC | -0.896% [at 12.3 µM] (inactive) |
| O=C1[C@H]2[C@@H](c3ccc(Cl)cc3)N3C(=O)N(c4cccc(F)c4)C(=O)[C@@]3(Cc3ccccc3)[C@H]2C(=O)N1C1CCCCC1 | 1.92% [at 12.3 µM] (inactive) |
| O=C(Cc1ccc(-n2c(=O)c3sccc3n(Cc3ccc(F)cc3)c2=O)cc1)NCc1ccco1 | 0.234% [at 12.3 µM] (inactive) |
| COc1ccccc1C(=O)NC(CCSC)C(=O)N1CCN(C(C)=O)CC1 (stereo not given) | -8.21% [at 12.3 µM] (inactive) |
| COc1ccc2c3c([nH]c2c1)[C@@H](CO)N(C(C)=O)CC31CN(C(=O)Nc2ccc(F)cc2)C1 | 31% (inactive) |
| COc1ccccc1-c1c(C#N)c(N)nc2c1CCC2 | 24% [at 12.3 µM] (inactive) |
| Cc1ccc(NC(=O)NNC(=O)c2sccc2-n2cccc2)cc1 | -3.39% [at 12.3 µM] (inactive) |
| C[C@H](CO)N1C[C@H](C)[C@@H](CN(C)S(=O)(=O)c2ccc(Cl)cc2)Oc2ccc(NS(=O)(=O)c3cccs3)cc2CC1=O | -22% (inactive) |
| COc1ccc(CCNC(=O)C2CCCN(Cc3nc(-c4cccc(Cl)c4)oc3C)C2)cc1OC (stereo not given) | 81.2% [at 12.3 µM] (active) |
| COc1ccc(C(C)(C)C)cc1NC(=O)CN(C)C1=NS(=O)(=O)c2ccccc21 | 64.3% [at 12.3 µM] (active) |
| NS(=O)(=O)c1ccc2nc(NC(=O)C3=COCCO3)sc2c1 | -13.9% [at 12.3 µM] (inactive) |
| Nc1nc2n(n1)C(c1ccco1)CC(c1ccc(Cl)c(Cl)c1)N2 (stereo not given) | -24.3% [at 12.3 µM] (inactive) |

| Compound | inhibition |
| --- | --- |
| NC(c1csc(NC(=O)Nc2cccc(C(F)(F)F)c2)n1)C1CCCCC1 (stereo not given) | 61% [at 12.3 µM] (active) |
| Cc1cc(S(=O)(=O)Nc2ccc(C(=O)NCC(c3ccco3)N3CCCC3)cc2)ccc1F (stereo not given) | 57.1% [at 12.3 µM] (active) |
| C[C@H](CO)N1C[C@H](C)[C@@H](CN(C)S(=O)(=O)c2ccc(F)cc2)Oc2c(NC(=O)Nc3ccccc3)cccc2C1=O | -4.04% [at 12.3 µM] (inactive) |
| Fc1ccc(-n2c(Cc3ccccc3)nnc2SCc2nc(-c3ccc(Cl)cc3)no2)cc1 | 79.7% [at 12.3 µM] (active) |
| C#Cc1cc(N2CCN(C(=O)c3ccoc3)CC2)n2nc(-c3cccc(Cl)c3)cc2n1 | 2.89% [at 12.3 µM] (inactive) |
| CC[C@@]12C(=O)N(c3ccccc3)C(=O)N1[C@H](c1ccc(Br)cc1)[C@@H]1C(=O)N(C(C)(C)C)C(=O)[C@@H]12 | 59.8% [at 12.3 µM] (active) |
| COc1ccccc1CNC(=O)C[C@H]1C[C@H]2c3cc(NS(=O)(=O)c4ccc(F)cc4)ccc3O[C@H]2[C@@H](CO)O1 | -11.5% (inactive) |
| O=C(C[C@@H]1C=C[C@H](NC(=O)Nc2ccc(C(F)(F)F)cc2)[C@H](CO)O1)NCc1cccc(F)c1 | 9.04% (inactive) |
| O=C(CSc1nnc(Cc2ccccc2)n1-c1ccccc1)N1CCOCC1 | -26.5% [at 12.3 µM] (inactive) |
| C[C@@H]1CN([C@@H](C)CO)C(=O)c2cc(NC(=O)Nc3ccc4c(c3)OCO4)ccc2O[C@@H]1CN(C)C(=O)Nc1ccc2c(c1)OCO2 | 16% (inactive) |
| C[C@H](CO)N1C[C@H](C)[C@@H](CN(C)S(=O)(=O)c2ccccc2F)Oc2ncc(C#Cc3ccccc3F)cc2C1=O | 17.5% (inactive) |
| COc1ccc(Cl)cc1NC(=O)CN(C)C(=O)CCCc1c[nH]c2ccccc12 | 75.6% [at 12.3 µM] (active) |
| CCCCCCOc1ccc(OC(=O)c2cccnc2)cc1 | 58.2% [at 12.3 µM] (active) |
| CO[C@@H]1CN(C)C(=O)c2cc(NC(C)=O)ccc2OC[C@H](C)N(C(=O)CC2CC2)C[C@@H]1C | -18.3% (inactive) |
| Cc1ccc(CN(CC(=O)NC2CCCCC2)C(=O)c2csnn2)cc1 | -2.9% [at 12.3 µM] (inactive) |
| COC(=O)c1ccccc1NC(=O)CSc1n[nH]c(-c2ccncc2)n1 | 9.97% [at 12.3 µM] (inactive) |
| O=C(NCc1ccccc1)[C@H]1CCCN1C(=O)[C@@H]1CCCN1C(=O)c1ccc(Cl)cc1Cl | -35.2% [at 12.3 µM] (inactive) |
| C[C@@H]1CN([C@H](C)CO)C(=O)c2cccc(NC(=O)Nc3cccc4ccccc34)c2O[C@@H]1CN(C)C(=O)Nc1cccc2ccccc12 | -85% (inactive) |
| CCCOc1ccc(F)cc1-c1cc(C(=O)NCc2ccc(F)cc2)[nH]n1 | -16.3% [at 12.3 µM] (inactive) |
| COC(=O)C[C@H]1CC[C@H](NC(=O)c2ccccc2)[C@@H](CO)O1 | -4.18% (inactive) |
